Screening results: PubChem BioAssay, National Center for Advancing Translational Sciences (NCATS)
HEK293 tox – Cytotoxic Profiling in HEK 293 Cell Line of Diverse Libraries Using Quantitative High-Throughput Screening; HEK 293 viability, ATP luminescence (CellTiter-Glo), 48-72 h; actives 6.6% (n = 94,000); Potency, µM (top dose mostly 115 µM), without a hit: at the top dose activity change, negative = cytotoxicity, most hits filed as inhibitors; note: % is set by controls: 0 for no effect and ±100 for the full control effect; nearly all actives have a fitted effect of over 60% in size
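Cells seeded first (HEK 293, 250 cells/well), then compound added by pintool. Incubation ran 48 or 72 hr at 37 degree Celsius. CellTiter-Glo was added and luminescence imaged after 10 min at room temperature.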
FLuc inh – Firefly luciferase inhibition profiling of diverse chemical library using quantitative high-throughput screening. Luciferin 4-monooxygenase (Photinus pyralis), P08659. actives 2.5% (n = 76,000). purified P. pyralis luciferase, luminescence, biochemical. AID 1347043, 2019. Potency, µM (series often up to 115 µM), actives largely listed as inhibitors; note: % is set by controls: 0 for no effect and ±100 for the full control effect; nearly all actives have a fitted effect of over 65% in size
Target sequence (P08659 whole entry, looked up): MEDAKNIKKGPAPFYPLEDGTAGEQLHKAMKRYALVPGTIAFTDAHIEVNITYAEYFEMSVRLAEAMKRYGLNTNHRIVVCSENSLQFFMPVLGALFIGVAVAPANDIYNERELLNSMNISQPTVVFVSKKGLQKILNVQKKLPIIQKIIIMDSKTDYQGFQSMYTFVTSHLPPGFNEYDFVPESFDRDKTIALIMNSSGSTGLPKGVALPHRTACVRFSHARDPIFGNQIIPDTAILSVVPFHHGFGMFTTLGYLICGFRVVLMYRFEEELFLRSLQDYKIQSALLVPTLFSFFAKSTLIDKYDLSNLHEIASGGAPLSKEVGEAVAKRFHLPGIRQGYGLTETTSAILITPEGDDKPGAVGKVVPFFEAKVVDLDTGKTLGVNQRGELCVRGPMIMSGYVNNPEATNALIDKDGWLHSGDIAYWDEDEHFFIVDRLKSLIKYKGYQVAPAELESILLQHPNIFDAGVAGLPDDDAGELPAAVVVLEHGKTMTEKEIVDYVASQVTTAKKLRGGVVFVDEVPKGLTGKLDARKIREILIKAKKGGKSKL
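Inhibitors were tested against purified firefly luciferase in a biochemical, low-substrate format (both substrates at 10uM) and luminescence measured with a CCD imager.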
NIH3T3 tox – Cytotoxic Profiling in NIH 3T3 Cell Line of Diverse Libraries Using Quantitative High-Throughput Screening. NIH 3T3 viability, CellTiter-Glo ATP luminescence, 48-72 h. Potency, µM (top dose mostly 96.7 µM), inactives show top-dose activity change, negative = cytotoxicity, usual class: inhibitors. actives 4.3% (n = 94,000). AID 1345082, 2018; note: % is set by controls: 0 for no effect and ±100 for the full control effect; nearly all actives have a fitted effect of over 55% in size
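Cytotoxicity was measured by CellTiter-Glo ATP luminescence after 48 or 72 h compound exposure at 37 °C. Mouse NIH 3T3 fibroblasts were seeded at 400 cells/well and dosed by 23 nL pin transfer.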
hNpr1 antagonist – Natriuretic polypeptide receptor (hNpr1) antagonism - Primary qHTS; actives 1.6% (n = 76,000); Potency, µM (highest dose often 46.3 µM), for the others: at the highest dose activity change, negative = inhibition, actives largely listed as inhibitors; HEK293 hNpr1 GloSensor cGMP, ANP-stimulated luminescence; Atrial natriuretic peptide receptor 1 (Homo sapiens), P16066; calls by dose curve; note: % is set by controls: 0 for no effect and ±100 for the full control effect; nearly all actives have a fitted effect of over 60% in size
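Compound pre-incubated 30 min at room temperature on GloSensor-loaded HEK293 cells stably carrying hNpr1 and the pGS-40F cGMP biosensor. Stimulation uses hNppA at 0.1 nM final; luminescence is taken at baseline and 20 min post-agonist.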
HEK293 viab – GF-AFC viability counterscreen for inhibitors of alpha-synuclein gene (SNCA) expression | HEK-293-SNCA-luc viability, GF-AFC fluorescence, 24 h | Potency, µM (titrated, usually from 57.1 µM), without a hit: at the top dose activity change, negative = cytotoxicity, hits mostly cytotoxic | actives 0.12% (n = 150,000) | AID 1671193, 2021;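 note: 0% = DMSO-treated cells and -100% = medium-only wells without cells; nearly all actives have a fitted effect of over 30% in size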
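HEK-293-SNCA-luc cells (1500/well) plated 24 h, then exposed 24 h to a dilution series; GF-AFC added 30 min at 37C, fluorescence 405/540 nm; normalised to medium-only and DMSO wells, Hill fit.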
SNCA expr inhib – Primary qHTS assay for inhibitors of alpha-synuclein gene (SNCA) expression; Potency, µM (titrated, usually from 57.2 µM), without a hit: top-dose activity change, negative = inhibition, most hits filed as inhibitors; HEK-293 SNCA-luciferase knock-in, luminescence, 24 h; actives 0.17% (n = 140,000); AID 1671194, 2021;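 note: plate controls were DMSO cells for no effect and cell-free wells for full effect; nearly all actives have a fitted effect of over 45% in size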
Npr1 antag conf – Natriuretic polypeptide receptor (hNpr1) antagonism - Confirmation | shares compounds with hNpr1 antagonist | Potency, µM (titrated, usually from 57.6 µM), for the others: top-dose activity change, negative = inhibition, actives largely listed as inhibitors | AID 1347044, 2019 | actives 76% (n = 1,400) | HEK293 hNpr1 cGMP GloSensor luminescence, ANP-stimulated; calls by dose curve; note: nearly all actives have a fitted effect of over 70% in size
Npr2 selectivity – Natriuretic polypeptide receptor (hNpr2) antagonism - Subtype selectivity assay; Potency, µM (titrated, usually from 57.6 µM), inactives show at the top dose activity change, negative = inhibition, hits mostly inhibitors; HEK293 hNpr2 GloSensor cGMP luminescence, CNP-stimulated; actives 67% (n = 1,400); shares compounds with hNpr1 antagonist; calls by dose curve; note: nearly all actives have a fitted effect of over 70% in size
FLuc counter – Natriuretic polypeptide receptor (hNpr1) antagonism - Confirmation firefly luciferase (FLuc) inhibition counterscreen; shares compounds with hNpr1 antagonist; purified FLuc enzyme, luminescence, Km substrate; Potency, µM (highest dose often 57.6 µM), for the others: at the highest dose activity change, negative = inhibition, most hits filed as inhibitors; actives 0.7% (n = 1,400); AID 1347047, 2019; note: 0% is about no effect
GloSensor ctrl – Natriuretic polypeptide receptor (hNpr1) antagonism - Counterscreen GloSensor control cell line. shares compounds with hNpr1 antagonist. actives 69% (n = 1,400). Potency, µM (titrated, usually from 57.6 µM), for inactives: at the top dose activity change, negative = inhibition, usual class: inhibitors. HEK293 GloSensor cGMP, SNP-stimulated, luminescence; calls by dose curve; note: % is set by controls: 0 for no effect and ±100 for the full control effect; nearly all actives have a fitted effect of over 70% in size
* = called active by the depositor; [ ] = another dose, or the depositor's remark. The list is not random: actives were taken first. Their share in the collection is about 7.4%. Unless noted, calls come from the whole dose curve; as a rule, active = well fitted curve in the direction sought with a large enough effect; inconclusive = small, poorly fitted or top-dose-only effect, or another doubt; inactive = no such curve, though single readings can be large; an effect the other way counts as inactive or inconclusive. Potency is the fitted concentration of half-maximal effect.

Cc1ccc(CNC(=O)c2ccc3c(c2)CN(Cc2ccc(N(C)C)cc2)CCO3)cc1 was read as HEK293 tox inconclusive, FLuc inh inactive, NIH3T3 tox inconclusive, hNpr1 antagonist 11µM*, HEK293 viab -11%, SNCA expr inhib inconclusive, Npr1 antag conf 24µM*, Npr2 selectivity 27µM*, FLuc counter 2% and GloSensor ctrl 27µM*.
Screening Nc1ncccc1CN1CCC2(CC1)COCCN2C(=O)OCc1ccccc1 returned HEK293 tox inconclusive, FLuc inh inactive, NIH3T3 tox inconclusive, hNpr1 antagonist 7.9µM*, HEK293 viab -5%[87.6 µM], SNCA expr inhib -16%[87.6 µM], Npr1 antag conf 11µM*, Npr2 selectivity 11µM*, FLuc counter 2%[86.2 µM] and GloSensor ctrl 11µM*.
OC1(c2csc(CN3CCc4ccccc4C3)n2)CCN(CC2CCCCC2)CC1 was read as HEK293 tox inconclusive, FLuc inh inactive, NIH3T3 tox inconclusive, hNpr1 antagonist 6%[70.6 µM], HEK293 viab -16%[87.6 µM] and SNCA expr inhib -24%[87.6 µM].
Screening COc1ccc(CN2C=C(C(=O)OCc3noc(-c4ccc(C)cc4)n3)C(C)=NS2(=O)=O)cc1 returned HEK293 tox -27%, FLuc inh inactive, NIH3T3 tox inconclusive, hNpr1 antagonist 10µM*, HEK293 viab 6%, SNCA expr inhib -25%, Npr1 antag conf 15µM*, Npr2 selectivity 14µM*, FLuc counter 0% and GloSensor ctrl 12µM*.
For O=C(NC1CCCCCC1)c1csc(N2CCN(c3ccccc3)CC2)n1 the results were HEK293 tox inconclusive, FLuc inh inactive, NIH3T3 tox inconclusive, hNpr1 antagonist inconclusive, HEK293 viab 3%, SNCA expr inhib -25%, Npr1 antag conf 24µM*, Npr2 selectivity inconclusive, FLuc counter -15% and GloSensor ctrl inconclusive.
`COc1ccccc1CC(=O)N1CCc2c(nc3cc[nH]n3c2=O)C1` gave HEK293 tox 1%, FLuc inh inactive, NIH3T3 tox inactive, hNpr1 antagonist -1%, HEK293 viab 6% and SNCA expr inhib -20%.
Cc1nc(C)c(CC(=O)N2CCCC(C)(Cc3ccc4c(c3)OCO4)C2)s1 (stereo not given) was read as HEK293 tox 28µM*, FLuc inh inactive, NIH3T3 tox -28%, hNpr1 antagonist 14µM*, HEK293 viab 1%, SNCA expr inhib -15%, Npr1 antag conf 19µM*, Npr2 selectivity 22µM*, FLuc counter 0% and GloSensor ctrl 17µM*.
For CCNC(=O)N1CCOc2ccc(CCC(=O)Nc3ccc(C)cc3)cc2C1 the results were HEK293 tox inconclusive, FLuc inh inactive, NIH3T3 tox inconclusive, hNpr1 antagonist 11µM*, HEK293 viab -2%[12.5 µM], SNCA expr inhib inconclusive, Npr1 antag conf 15µM*, Npr2 selectivity 19µM*, FLuc counter -15% and GloSensor ctrl 12µM*.
`CC(=O)N1CCN(C(=O)C2CCCN2C(=O)c2cccc(-c3ccccn3)c2)CC1` (stereo not given) gave HEK293 tox -5%, NIH3T3 tox -6%, HEK293 viab 4% and SNCA expr inhib -1%.
COc1cccc(-c2cn3cc(C(=O)NCCN4CCOCC4)nc3s2)c1 was read as HEK293 tox inconclusive, NIH3T3 tox inconclusive, HEK293 viab -10% and SNCA expr inhib 95%.
`COC(=O)CNC(=O)C1CCCN(c2nccc(Nc3ccc(C)cc3)n2)C1` (stereo not given) gave HEK293 tox inconclusive, NIH3T3 tox inconclusive, HEK293 viab 0%[12.5 µM] and SNCA expr inhib 10%.
COc1ccc(C(=O)Nc2ccc(-c3noc([C@@H]4CCCN4Cc4c[nH]c5ccccc45)n3)cn2)cc1 was read as HEK293 tox inconclusive, FLuc inh inactive, NIH3T3 tox inconclusive, hNpr1 antagonist 10µM*, HEK293 viab inconclusive, SNCA expr inhib inconclusive, Npr1 antag conf 11µM*, Npr2 selectivity 19µM*, FLuc counter -5% and GloSensor ctrl 11µM*.
Screening CC(C)NC(=O)N[C@H]1C[C@@H](Cc2cc(CN3CCN(c4ccccc4)CC3)on2)C1(C)C returned HEK293 tox inconclusive, FLuc inh inactive, NIH3T3 tox inconclusive, hNpr1 antagonist 11µM*, HEK293 viab -2%, SNCA expr inhib inconclusive, Npr1 antag conf 19µM*, Npr2 selectivity 19µM*, FLuc counter 0% and GloSensor ctrl 17µM*.
For COC(=O)C(NC(=O)CCc1c(C)nc2cc(-c3cccc(F)c3)nn2c1C)C(C)C (stereo not given) the results were HEK293 viab 2% and SNCA expr inhib inconclusive.
Screening O=C(CCc1ccccc1)Nc1cnc(-c2cccnc2)nc1 returned HEK293 tox inconclusive, FLuc inh inactive, NIH3T3 tox -2%, hNpr1 antagonist -15%, HEK293 viab 1% and SNCA expr inhib 1%.
